Source: PubChem BioAssay (Tox21)
Results filed as inconclusive are left out. Active and inactive are the calls of the source. Unless noted, calls come from the whole dose curve; as a rule, active = well fitted curve in the direction sought with a large enough effect in the repeat runs; inconclusive = weak or mixed curves; inactive = no such curve, though single readings can be large; an effect the other way counts as inactive or inconclusive.

How the values were obtained:
[1] = qHTS assay for small molecule agonists of the p53 signaling pathway (AID 651631; calls by dose curve; note: nearly all actives have a fitted effect of over 15% in size); settings: HCT-116 p53RE-bla reporter, beta-lactamase FRET ratio, 16 h; series mostly up to 73.3 µM
Procedure, shortened: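 We treat p53RE-bla HCT-116 cells with compounds for 16 h at 37 °C, add LiveBLAzer B/G FRET substrate for 2 h at room temperature, and measure fluorescence intensity.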

[2] = qHTS assay for small molecules that induce genotoxicity in human embryonic kidney cells expressing luciferase-tagged ATAD5 (AID 651632); settings: HEK293T ATAD5-luciferase induction, 16 h; series mostly up to 83.3 µM; note: nearly all actives have a fitted effect of over 15% in size
Procedure, shortened: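 Cells were seeded at 2,000 per well, dosed with compound, and incubated 16 hr at 37C in 5% CO2. Luciferase activity was then quantified after a 30 min room-temperature incubation with Amplite.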

[3] = qHTS assay for small molecule agonists of the p53 signaling pathway - cell viability (AID 651633; calls by dose curve; note: nearly all actives have a fitted effect of over 30% in size); settings: p53RE-bla HCT-116 viability, ATP luminescence, 16 h; series mostly up to 83.3 µM
Procedure, shortened: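 p53RE-bla cells were treated with compound for 16 hours at 37 C. Cytotoxicity was then measured as CellTiter-Glo luminescence after 30 min at room temperature.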

[4] = qHTS assay for small molecules that induce genotoxicity in human embryonic kidney cells expressing luciferase-tagged ATAD5 - cell viability (AID 651634; calls by dose curve; note: nearly all actives have a fitted effect of over 25% in size); settings: HEK293T ATAD5-luc cells viability, CellTiter-Fluor, 15.5 h; series mostly up to 83.3 µM
Procedure, shortened: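 Cells (HEK293T, luciferase-tagged ATAD5) are seeded at 2,000 per well, dosed with compound or DMSO vehicle, and incubated 15.5 hr at 37C and 5% CO2. CellTiter-Fluor is added for 30 min before fluorescence is measured.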

[5] = qHTS assay for small molecule disruptors of the mitochondrial membrane potential - cell viability (AID 720634; calls by dose curve;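 note: human HepG2 liver cancer cells; nearly all actives have a fitted effect of over 20% in size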); settings: HepG2 viability, ATP luminescence (CellTiter-Glo), 1 h; series mostly up to 83.2 µM
Procedure, shortened: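 Cytotoxicity was measured by ATP quantitation in HepG2 wells that had first been treated with compound for 1 hr and stained with m-MPI dye; CellTiter-Glo incubation was 30 min at room temperature.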

[6] = qHTS assay to test for compound auto fluorescence at 590 nm (red) in HepG2 cells (AID 720674); settings: HepG2 autofluorescence, red 540/590 nm, 1 h; series mostly up to 91.3 µM
Procedure, shortened: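 Seeding: 2,000 HepG2 cells/well, MEM/10% FBS, overnight 37 C. Dosing: compound vs DMSO. Incubation: 1 hr, 37 C, 5% CO2. Read: fluorescence 540 ex/590 em, Rose Bengal sodium as red reference.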

[7] = qHTS assay to test for compound auto fluorescence at 535 nm (green) in HepG2 cells (AID 720675); settings: green autofluorescence 485/535 nm, 1 h; series mostly up to 91.3 µM
[8] = qHTS assay to test for compound auto fluorescence at 460 nm (blue) in HEK293 cells (AID 720678); settings: blue autofluorescence 405/460 nm; series mostly up to 91.3 µM
Procedure, shortened: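 After cell attachment (4-5 hr, 37C), compounds were pinned onto HEK293 monolayers in 10% dialyzed FBS medium. The blue channel (405/460 nm) was read following overnight culture. Equivalency was calculated against triamterene.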

[9] = qHTS assay to test for compound auto fluorescence at 590 nm (red) in HEK293 cells (AID 720679); settings: red autofluorescence 540/590 nm; series mostly up to 91.3 µM
Procedure, shortened: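 Plates of HEK293 cells (10% dialyzed FBS) are treated with 23 nL compound or DMSO vehicle after a 4-5 hr attachment period, incubated overnight at 37C, and read for red fluorescence at 540/590nm.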

[10] = qHTS assay to test for compound auto fluorescence at 535 nm (green) in HEK293 cells (AID 720680); settings: green autofluorescence 485/535 nm; series mostly up to 91.3 µM
[11] = qHTS assay to test for compound auto fluorescence at 460 nm (blue) in HEK293 cell free culture (AID 720681); settings: cell-free medium, autofluorescence 405/460 nm (blue); series mostly up to 91.3 µM
Procedure, shortened: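 Compounds were added to cell-free DMEM with 10% FBS and fluorescence read directly. The blue channel used 405 nm excitation and 460 nm emission, with triamterene as the reference fluorophore.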

[12] = qHTS assay to test for compound auto fluorescence at 535 nm (green) in HEK293 cell free culture (AID 720682); settings: cell-free medium, green autofluorescence 485/535 nm, hits give high values; series mostly up to 91.3 µM
Procedure, shortened: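 Green-channel intensity (Ex/Em 485/535 nm) was recorded from compound-treated wells containing only DMEM with 10% FBS. Fluorescein provided the equivalency standard.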

[13] = qHTS assay to test for compound auto fluorescence at 590 nm (red) in HEK293 cell free culture (AID 720683); settings: cell-free medium autofluorescence, Ex540/Em590 red; series mostly up to 91.3 µM
Procedure, shortened: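 Cell-free wells of DMEM with 10% FBS received compound, and intrinsic fluorescence was read at excitation/emission 540/590 nm. Values expressed as equivalence to Rose Bengal sodium.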

[14] = qHTS assay to test for compound auto fluorescence at 590 nm (red) in HepG2 cell free culture (AID 720684); settings: cell-free medium autofluorescence, red 540/590 nm; series mostly up to 91.3 µM
Procedure, shortened: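 Rose Bengal sodium served as the reference for red signal. Test compounds were dispensed into serum-containing MEM (10% FBS) without cells, and plates were read at 540/590 nm.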

[15] = qHTS assay to test for compound auto fluorescence at 460 nm (blue) in HepG2 cell free culture (AID 720685); settings: Cell-free culture medium, blue autofluorescence 405/460 nm; series mostly up to 91.3 µM
Procedure, shortened: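 Cell-free plates of MEM plus 10% FBS received 23 nL compound or DMSO vehicle; blue-channel (405/460 nm) intensity scored against triamterene as reference fluorophore.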

[16] = qHTS assay to test for compound auto fluorescence at 535 nm (green) in HepG2 cell free culture (AID 720686); settings: Cell-free medium, green autofluorescence 485/535 nm; series mostly up to 91.3 µM
[17] = qHTS assay to test for compound auto fluorescence at 460 nm (blue) in HepG2 cells (AID 720687); settings: autofluorescence 405/460 nm, 1 h; series mostly up to 91.3 µM
Procedure, shortened: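 HepG2 cells in MEM with 10% FBS, attached overnight at 37 C, were exposed to compound or DMSO for 1 hr at 37 C, 5% CO2. Blue fluorescence was read at 405/460 nm, with triamterene as reference fluorophore.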

[18] = target: Glucocorticoid receptor (Homo sapiens) (UniProt P04150); assay: qHTS assay to identify small molecule agonists of the glucocorticoid receptor (GR) signaling pathway (AID 720691; active = well fitted activation curve with a large enough effect in the signal ratio in the repeat runs, not every such curve was filed as active; the % refers to the signal ratio); settings: GR-bla HeLa, beta-lactamase reporter ratio, 18 h; series mostly up to 62.4 µM
Sequence of Glucocorticoid receptor (Homo sapiens) (P04150 whole entry, looked up): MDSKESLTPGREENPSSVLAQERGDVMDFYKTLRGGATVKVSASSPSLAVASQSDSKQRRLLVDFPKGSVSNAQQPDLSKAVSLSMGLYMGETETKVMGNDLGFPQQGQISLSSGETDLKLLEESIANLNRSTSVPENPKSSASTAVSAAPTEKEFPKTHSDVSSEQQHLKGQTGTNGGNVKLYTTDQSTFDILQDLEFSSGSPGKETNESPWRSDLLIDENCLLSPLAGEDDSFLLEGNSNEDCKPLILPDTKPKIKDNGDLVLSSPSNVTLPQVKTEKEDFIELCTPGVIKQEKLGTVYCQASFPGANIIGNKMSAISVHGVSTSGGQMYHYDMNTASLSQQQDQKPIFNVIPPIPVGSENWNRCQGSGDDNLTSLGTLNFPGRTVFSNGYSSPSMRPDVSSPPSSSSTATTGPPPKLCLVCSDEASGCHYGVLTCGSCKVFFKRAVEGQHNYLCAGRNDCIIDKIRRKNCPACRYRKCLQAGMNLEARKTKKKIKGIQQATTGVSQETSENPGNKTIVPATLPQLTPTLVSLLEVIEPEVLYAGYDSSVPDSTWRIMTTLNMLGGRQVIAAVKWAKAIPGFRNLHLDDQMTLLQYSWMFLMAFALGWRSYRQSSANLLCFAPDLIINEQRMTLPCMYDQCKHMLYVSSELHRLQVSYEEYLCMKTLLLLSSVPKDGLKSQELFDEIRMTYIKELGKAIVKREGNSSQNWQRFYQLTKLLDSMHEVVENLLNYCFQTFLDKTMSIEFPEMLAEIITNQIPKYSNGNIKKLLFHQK
Procedure, shortened: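 Steps: seed GR-bla HeLa cells, incubate 4 h at 37 C/5% CO2; pin-transfer DMSO-dissolved compounds; incubate 18 h at 37 C; add LiveBLAzer B/G FRET substrate; after 2 h at room temperature, measure fluorescence.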

[19] = target: Glucocorticoid receptor (Homo sapiens) (UniProt P04150); assay: qHTS assay to identify small molecule antagonists of the glucocorticoid receptor (GR) signaling pathway (AID 720692; active = well fitted inhibition curve with a large enough effect in the signal ratio in the repeat runs, not every such curve was filed as active; the % refers to the signal ratio); settings: GR-bla HeLa, beta-lactamase FRET ratio, dexamethasone-stimulated, 18 h; series mostly up to 58.5 µM
Procedure, shortened: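 Antagonism was scored as loss of dexamethasone-driven (5 nM final) reporter signal in HeLa cells bearing a glucocorticoid response element–beta-lactamase construct, after 18 h compound exposure at 37 C and 2 h FRET substrate loading.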

[20] = qHTS assay for small molecule disruptors of the mitochondrial membrane potential (AID 720635); settings: HepG2 mitochondrial membrane potential, Mito-MPS dye ratio; series mostly up to 83.2 µM; note: potency is the fitted concentration of half-maximal effect
Procedure, shortened: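 HepG2 cells exposed to compound 1 hr at 37C, then Mito-MPS dye 30 min. Ratio read of aggregate (540/590 nm) versus monomer (490/535 nm) fluorescence.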

Measured: Potency

O=C(O)C(=O)Cc1c[nH]c2ccccc12
inactive: [1] | [2] | [3] | [4] | [5] | [6] | [7] | [8] | [9] | [10] | [11] | [12] | [13] | [14] | [15] | [16] | [17]

CCOC(=O)C1CC(=O)C(=C(O)C2CC2)C(=O)C1 (stereo not drawn)
inactive: [1] | [2] | [3] | [4] | [5] | [6] | [7] | [8] | [9] | [10] | [11] | [13] | [14] | [15] | [16] | [17] | [18] | [19]

COc1cc(Cl)ccc1Cl
inactive: [1] | [2] | [3] | [4] | [5] | [6] | [7] | [8] | [9] | [10] | [11] | [12] | [13] | [14] | [16] | [17] | [18] | [19]

Cc1cccc(C)c1NC(=O)CN1CCCCCC1
inactive: [1] | [2] | [3] | [4] | [5] | [6] | [7] | [8] | [9] | [10] | [11] | [12] | [13] | [15] | [16] | [17] | [18]

CCCN(CCC)C(=O)C(CCC(=O)O)NC(=O)c1ccccc1 (stereo not drawn)
inactive: [1] | [2] | [3] | [4] | [5] | [6] | [7] | [8] | [9] | [10] | [11] | [12] | [13] | [15] | [16] | [18]

CC(C)Nc1nc(N)nc(Cl)n1
inactive: [1] | [3] | [4] | [5] | [20] | [6] | [7] | [8] | [9] | [10] | [11] | [12] | [13] | [14] | [15] | [16] | [17] | [18]

CCCCNc1ccc(C(=O)OCCN(CC)CC)cc1
inactive: [2] | [3] | [4] | [5] | [20] | [6] | [7] | [8] | [9] | [10] | [11] | [12] | [13] | [14] | [15] | [16] | [17]

Cc1cc2nc(N)sc2cc1C
active: [20] 49 µM
inactive: [1] | [3] | [4] | [5] | [6] | [7] | [8] | [9] | [10] | [11] | [13] | [14] | [15] | [16] | [17] | [18] | [19]

CC(C)OC(C)C
inactive: [1] | [2] | [3] | [4] | [5] | [6] | [7] | [8] | [9] | [11] | [12] | [14] | [16] | [18]

CO[Si](C)(C)OC
inactive: [1] | [3] | [4] | [5] | [6] | [7] | [8] | [9] | [10] | [11] | [12] | [13] | [14] | [15] | [16] | [17] | [18]

Cc1ccsc1C(=CCCN1CCC[C@@H](C(=O)O)C1)c1sccc1C
inactive: [1] | [2] | [3] | [4] | [5] | [6] | [7] | [8] | [9] | [10] | [11] | [13] | [15] | [16] | [17]

CN1CCN(c2c(F)cc3c(=O)c(C(=O)O)cn(CCF)c3c2F)CC1
inactive: [1] | [3] | [5] | [20] | [6] | [7] | [8] | [9] | [11] | [12] | [13] | [14] | [15] | [16] | [18] | [19]

C[C@@H](N)C(=O)O
inactive: [1] | [2] | [3] | [4] | [5] | [6] | [7] | [8] | [9] | [10] | [11] | [14] | [15] | [16] | [17] | [18]

CN1CCC[C@@H]1Cc1c[nH]c2ccc(CCS(=O)(=O)c3ccccc3)cc12
inactive: [2] | [3] | [4] | [5] | [20] | [6] | [7] | [8] | [9] | [10] | [11] | [12] | [13] | [14] | [15] | [16]

COC(=O)N[C@H](C(=O)N[C@@H](Cc1ccccc1)[C@@H](O)CN(Cc1ccc(-c2ccccn2)cc1)NC(=O)[C@@H](NC(=O)OC)C(C)(C)C)C(C)(C)C
inactive: [1] | [2] | [3] | [4] | [6] | [7] | [8] | [9] | [10] | [11] | [12] | [13] | [14] | [15] | [16] | [17] | [18] | [19]

CCOc1ccc2nc(N)sc2c1
inactive: [1] | [3] | [6] | [7] | [8] | [9] | [10] | [11] | [12] | [13] | [14] | [15] | [16] | [17] | [18] | [19]

O=C(C(Cl)Cl)N1CCOC12CCCCC2
inactive: [1] | [2] | [3] | [4] | [5] | [6] | [7] | [8] | [9] | [11] | [12] | [14] | [15] | [16] | [18] | [19]

Nc1ccc2ccccc2c1S(=O)(=O)O
inactive: [1] | [3] | [4] | [5] | [20] | [6] | [7] | [8] | [9] | [10] | [11] | [12] | [13] | [15] | [16] | [17] | [18]

CC(C)NCC(O)COc1ccc(CCOCC2CC2)cc1 (stereo not drawn)
inactive: [1] | [3] | [4] | [5] | [20] | [6] | [7] | [8] | [9] | [10] | [11] | [12] | [13] | [14] | [15] | [16] | [17] | [18]
